Laboratory results reported in PubChem BioAssay (NCATS).
Records with an inconclusive call do not appear. A number with no mark means an inactive call. Calls of active or inactive are those of the source. The call rests on the fitted dose curve; in most records, active means well fitted inhibition curve with a large enough effect; inconclusive means small, poorly fitted or top-dose-only effect; inactive means flat fitted curve, though single readings scatter.

test: P-glycoprotein substrates identified in KB-8-5-11 adenocarcinoma cell line, qHTS therapeutic library screen (AID 1346987); details: KB-8-5-11 (P-gp overexpressing) viability, CellTiter-Glo, 72 h; series mostly up to 44.5 µM; activity change, negative = cytotoxicity: at the top concentration; further: nearly all actives have a fitted effect of over 65% in size
How it was run: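 Compounds are pinned in dose-response onto KB-8-5-11 cells (500 cells/well, colchicine-free medium) and left 72 h at 37 degree C. CellTiter-Glo luminescence then yields AC50 values.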
On the % scale 0 is the no-effect control and ±100 the full control effect.

Row | SMILES | activity change, negative = cytotoxicity | outcome
1 | C=CCc1ccc(O[C@@H]2O[C@H](CO[C@@H]3O[C@@H](C)[C@H](O)[C@@H](O)[C@H]3O)[C@@H](O)[C@H](O)[C@H]2O)cc1 | 2.46% [at 17.3 µM] | 
2 | CCC(C)(O)C(O)C(=O)OCc1ccc(O[C@@H]2O[C@H](CO)[C@@H](O)[C@H](O)[C@H]2O)c(OC)c1 (stereo partly specified) | 2.32% [at 17.3 µM] | 
3 | CCn1c2ccccc2c2cc(CNC)ccc21 | -8.6% | 
4 | Cc1ncc([N+](=O)[O-])n1CC(O)CN1CCOCC1 (stereo unspecified) |  | inactive
5 | CC1OC(OC2C(CO)OC(OCC3OC(OC(=O)C45CCC(C)(C)CC4C4=CCC6C7(C)CCC(OC8OC(C(=O)O)C(O)C(OC9OC(CO)C(O)C(O)C9O)C8O)C(C)(C)C7CCC6(C)C4(C)CC5)C(O)C(O)C3O)C(O)C2O)C(O)C(O)C1O (stereo unspecified) |  | inactive [at 9.29 µM]
6 | COC1CC(=O)C23C(=O)NC(CC(C)C)C2C(C)C(C)=CC3/C=C(\C)CCC1O (stereo unspecified) | 6.49% [at 17.3 µM] | 
7 | COc1ccc(C(OC2OC(CO)C(O)C(O)C2O)C(C)O)cc1 (stereo unspecified) |  | inactive
8 | Cc1ccc(Sc2cncc3sc(C(N)=O)cc23)cc1 | -12.6% | 
9 | CCCC(N[C@@H](C)C(=O)N1[C@H](C(=O)O)C[C@@H]2CCCC[C@@H]21)C(=O)OCC (stereo partly specified) |  | inactive
10 | C=CC(C)(O)CC/C=C(\C)C(=O)OC1CC2(C(=O)O)CCC3(C)C(=CCC4C5(C)CCC(OC6OC(COC7OCC(O)C(O)C7O)C(O)C(OC7OCC(O)C(O)C7O)C6OC6OC(CO)C(O)C(O)C6OC6OCC(O)C(O)C6O)C(C)(C)C5CCC43C)C2CC1(C)C (stereo unspecified) |  | inactive [at 9.29 µM]
11 | CC1C(=O)CC2C3C(O)CC(C(=O)O)C12CC3(C)C (stereo unspecified) |  | inactive
